Compound activity as filed in PubChem.
This is a sample that favours compounds with a hit; in the whole collection about 21% have one here.
Cycloheximide cs – counter-screen hit for Shiga toxin inhibitors, cycloheximide | cell reporter, cycloheximide protein synthesis inhibition counterscreen | max response, % | AID 2314 | actives 12% (n = 300,000); in the data active = max response mostly above about 13%, no sharp cut-off; inactive = mostly below about 14%; note: read at 38.3 µM for the half of the compounds with a filed dose
Pf growth 96h – P. falciparum growth inhibition at 96 hours; P. falciparum luciferase reporter growth, 96 h; Potency, µM (top dose mostly 28.7 µM), usual class: inhibitors; actives 6.9% (n = 320,000)
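P. falciparum expressing integrated firefly luciferase grown in erythrocytes (2% hematocrit, 0.05% parasitemia final) with compounds for 96 hours at 37 C, 5% CO2. Growth inhibition read as loss of luminescence after adding luciferase detection reagent.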
Shiga toxin inh – blocks Shiga toxin action in Vero cells. Vero cells, Shiga toxin protein synthesis inhibition reporter. actives 9.2% (n = 290,000). inhibition, % at 38.7 µM; in the data active = inhibition mostly above about 28%, no sharp cut-off; inactive = mostly below about 43%
Pf growth 48h – P. falciparum growth inhibition at 48 hours (one generation). P. falciparum luciferase growth in erythrocytes, 48 h. Potency, µM (highest dose often 28.7 µM), most hits filed as inhibitors. actives 5.9% (n = 310,000)
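Read-out is firefly luciferase luminescence from an integrated reporter in P. falciparum, so falling signal marks reduced parasite growth. Infected erythrocytes were at 2% hematocrit and 0.1% parasitemia (final) in Albumax-supplemented RPMI 1640.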
Of the large screens only hits and unclear results are named; the others gave an inactive call. Unless noted, calls come from the whole dose curve; as a rule, active = well fitted inhibition curve with a large enough effect; inconclusive = small, poorly fitted or top-dose-only effect, or another doubt; inactive = no such curve, though single readings can be large or run the other way.

O=C(c1ccc(Cl)c(S(=O)(=O)N2CCCCCC2)c1)N1CCCCC1	Cycloheximide cs 16.6, Shiga toxin inh 38.9, Pf growth 48h inconclusive
COc1ccccc1CC(NC(C)=O)C(=O)NC1CCN(C(=O)c2ccc(C)cc2)CC1 (stereo unspecified)	Pf growth 96h inconclusive
Cc1ccccc1-c1cc(C(=O)NCc2ccc3c(c2)OCO3)n(CC2CC(c3cccnc3)=NO2)n1 (stereo unspecified)	Pf growth 96h 4.1µM, Pf growth 48h inconclusive (no result: Cycloheximide cs, Shiga toxin inh)
COCCCN(Cc1ccco1)C(=O)CSc1nc2ncccc2[nH]1	Pf growth 96h 13µM
CCOC(=O)CSC1=NC(=O)/C(=C/c2ccc(OC)cc2)S1	Cycloheximide cs 22, Shiga toxin inh 61
O=C(c1ccco1)N1CCN(Cc2cc(=O)c(OCc3c(F)cccc3Cl)co2)CC1	Pf growth 48h inconclusive (no result: Cycloheximide cs, Shiga toxin inh)
COc1ccccc1NC(=O)/C(C#N)=C/c1cc([N+](=O)[O-])ccc1N1CCCC1	Pf growth 96h inconclusive
O=C1S/C(=C\c2ccc(N3CCOCC3)o2)C(=O)N1c1ccccc1	Cycloheximide cs 31, Shiga toxin inh 153
Cc1ccccc1-n1c(=O)/c(=C\c2ccco2)s/c1=C(/C#N)C(=O)Nc1ccccc1	Pf growth 48h 1.47µM
Cc1ccccc1N=Cc1c(O)n(-c2nccs2)c(=O)c2ccccc12	none
CCOc1ccc(OCCCCN2CCCC2)cc1	none (no result: Pf growth 48h)
O=C(CSc1ccc(-c2ccncc2)nn1)N1CCCCC1	Pf growth 96h inconclusive
CCOC(=O)c1sc(NC(=O)Nc2cccc(Cl)c2)cc1C	Cycloheximide cs 62, Pf growth 96h inconclusive, Shiga toxin inh 108
Cc1ccc(-c2ccc(C3C(C#N)=C(N)Oc4n[nH]c(C)c43)o2)cc1 (stereo unspecified)	Cycloheximide cs 32, Shiga toxin inh 50, Pf growth 48h inconclusive
CCOC(=O)[C@H]1[C@H]2COc3ccc(Br)cc3[C@@H]2N2C(=O)CN(Cc3ccc(C)cc3)C(=O)[C@@]12C	Pf growth 96h inconclusive, Pf growth 48h 15µM (no result: Cycloheximide cs, Shiga toxin inh)
COc1cc(/C=N/NC(N)=S)ccc1OC(=O)c1ccc(C)cc1	none (no result: Pf growth 96h)
COC(=O)[C@@]12CCCCN1[C@H](c1ccc(SC3CCCCC3)cc1)[C@@H]1C(=O)N(C)C(=O)[C@@H]12	Pf growth 48h inconclusive (no result: Cycloheximide cs, Shiga toxin inh)
COC(=O)N/N=C/C1=C[N+](=O)c2ccccc2[N+]1=O	Pf growth 96h inconclusive (no result: Cycloheximide cs, Shiga toxin inh)
COc1ccccc1C(CNc1nc(C(F)(F)F)nc2ccccc12)N(C)C (stereo unspecified)	Pf growth 96h inconclusive, Pf growth 48h inconclusive
Cc1ccc(-c2noc(-c3ccccc3C(=O)N3CCN(C)CC3)n2)cc1	none
O=C(NC1CCOC1)c1ccc(OC2CCN(CCc3ccccc3)CC2)cc1 (stereo unspecified)	Pf growth 96h 2.33µM
CCOC(=O)N1CCN(C(=O)c2ccc(C#CC3(O)CCCCC3)cc2)CC1	Cycloheximide cs 31.3, Shiga toxin inh 40.7 (no result: Pf growth 96h)
Cc1cccc(NC(=O)CSCC(=O)N2CCN(C(=O)c3ccco3)CC2)c1	Pf growth 96h inconclusive (no result: Cycloheximide cs, Shiga toxin inh)
Cc1cccc(NC(=S)N(CCN2CCOCC2)Cc2cc3cc4c(cc3[nH]c2=O)OCCO4)c1	Pf growth 48h inconclusive
COc1ccccc1N1CCN(C(=O)C2=CC=CN3CCS(=O)(=O)N=C23)CC1	none (no result: Cycloheximide cs, Shiga toxin inh)
O=C(NCc1ccc2c(c1)OCO2)c1ccc2c(c1)N(Cc1c(F)cccc1Cl)C(=O)CS2	Pf growth 48h 11.7µM
N=C1S/C(=C\c2ccccc2F)C(=O)N1c1ccc(F)cc1	none
c1ccc(-c2nc(NCc3cccnc3)c3oc4ccccc4c3n2)cc1	Pf growth 96h 9.3µM, Pf growth 48h inconclusive
CCOCCCNC(=O)C(c1ccccc1)N(Cc1ccc2c(c1)OCO2)C(=O)c1ccccc1O (stereo unspecified)	Pf growth 96h inconclusive, Pf growth 48h inconclusive
COc1ccc(NC(=O)Nc2ccc(Cc3ccncc3)cc2)cc1OC	Pf growth 96h 5.2µM, Pf growth 48h inconclusive
CCN1CCN(C(=O)CN(c2ccc(F)c(Cl)c2)S(C)(=O)=O)CC1	Pf growth 96h inconclusive, Pf growth 48h inconclusive
COc1ccc(/C=C/C(=O)OCC(=O)NC2CCCC2)cc1	none (no result: Cycloheximide cs, Shiga toxin inh)
CCCCn1c2c(c(=N)c3c1CCC3)CCC2	Pf growth 96h 0.0329µM, Pf growth 48h 0.147µM
COc1ccc(Cl)cc1S(=O)(=O)N1CCC(C(=O)N2CCOCC2)CC1	none
CC(C)=CCC/C(C)=C/CC/C(C)=C/CC/C(C)=C/CC1=C(C)C(=O)c2ccccc2C1=O	Pf growth 96h 5.2µM, Pf growth 48h 12µM
NC(=NCCCCCCN=C(N)/N=C(\N)Nc1ccc(Cl)cc1)/N=C(\N)Nc1ccc(Cl)cc1	Pf growth 96h inconclusive, Pf growth 48h 0.33µM
Cc1cccc(Nc2sc(C(=O)c3cc4cc(Cl)ccc4o3)c(N)c2C#N)c1	none
c1cncc(C(c2nnnn2C2CCCCC2)N2CCCCC2)c1 (stereo unspecified)	Pf growth 48h 15µM
CC(C)(C)N(Cc1ccccc1)C(=O)COC(=O)C1=NN(c2ccccc2)C(=O)CC1	none (no result: Cycloheximide cs, Shiga toxin inh)
O=C(Cn1cnc2ccccc21)NC(c1ccccc1)c1ccccc1	Pf growth 96h 3.7µM, Pf growth 48h 4.1µM
Nc1cc(OC(=O)c2c(F)cccc2Cl)nn1S(=O)(=O)c1ccccc1	Pf growth 96h 10µM
CCN(C(=O)CSc1nnc(COc2cccc(C)c2)o1)c1nc(C)cs1	Pf growth 96h inconclusive
CCCCCC(=O)OC(CN1CCCCC1)CN1CCCC1=O (stereo unspecified)	Pf growth 96h 10µM
CC(C)(C)c1ccc(S(=O)(=O)N2CCN(CC(=O)NC(=O)NC3CCCCC3)CC2)cc1	Pf growth 96h 2.9µM (no result: Cycloheximide cs, Shiga toxin inh)
